HT1080 IDH1KD tx: qHTS for induction of synthetic lethality in tumor cells producing 2HG: qHTS for the HT-1080-IDH1KD cell line. HT-1080 IDH1 knockdown viability, ATP luminescence, 48 h. Potency, µM (top dose mostly 46.1 µM), usual class: cytotoxic. actives 2% (n = 360,000). AID 686971, 2013
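Viability of IDH1-knockdown HT-1080 fibrosarcoma cells was assessed by CellTiter-Glo after 48 h at 37 °C with titrated compound; concentration-effect curves were classified by fit quality and response size.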
TDP1 cell noCPT: qHTS for Inhibitors of human tyrosyl-DNA phosphodiesterase 1 (TDP1): qHTS in cells in absence of CPT. DT40 Tdp1-/- hTDP1 cells, no CPT, ATP luminescence, 48 h. Potency, µM (top dose mostly 46.2 µM), hits mostly inhibitors. actives 15% (n = 420,000); note: nearly all actives have a fitted effect of over 55% in size
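Luminescent ATP content (CellTiter-Glo) served as the growth readout. Knockout chicken DT40 cells expressing human TDP1 were exposed to compounds without camptothecin for a minimum 48 hr at 37 °C.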
ELG1 repair inh: qHTS screen for small molecules that inhibit ELG1-dependent DNA repair in human embryonic kidney (HEK293T) cells expressing luciferase-tagged ELG1. HEK293T ELG1-luciferase reporter, luminescence, 16 h; DNA damage induced by 5-fluorouridine. actives 2.3% (n = 330,000). Potency, µM (highest dose often 46.1 µM), usual class: inhibitors. AID 504467, 2011; note: nearly all actives have a fitted effect of over 55% in size
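HEK293T cells expressing luciferase-tagged ELG1 (2,000/well) received 5-Fluorouridine plus compound or DMSO for 16 hr at 37 °C. Luciferase was read by ONE-Glo luminescence after 30 min at room temperature.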
DT40 TDP1 CPT: qHTS for Inhibitors of human tyrosyl-DNA phosphodiesterase 1 (TDP1): qHTS in cells in presence of CPT; chicken DT40 Tdp1-/-;hTDP1 cells + 20 nM CPT, ATP luminescence, 48 h; actives 12% (n = 420,000); AID 686979, 2013; Potency, µM (series often up to 46.2 µM), actives largely listed as inhibitors; note: nearly all actives have a fitted effect of over 55% in size
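Chicken DT40 Tdp1-/- cells stably complemented with human TDP1 were seeded at 400 cells/well in medium containing 20 nM camptothecin, exposed to pin-transferred compounds, and grown at 37 °C for at least 48 hr. Viability was read as ATP luminescence.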
HT1080-NT tox: qHTS for induction of synthetic lethality in tumor cells producing 2HG: qHTS for the HT-1080-NT fibrosarcoma cell line; HT-1080-NT fibrosarcoma viability, CellTiter-Glo ATP luminescence, 48 h; Potency, µM (top dose mostly 46.1 µM), most hits filed as cytotoxic; actives 1.6% (n = 360,000);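 note: NT is the 2HG producing partner of a matched IDH1 knockdown line; nearly all actives have a fitted effect of over 55% in size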
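Fibrosarcoma NT cells, 750 per well in 5% FBS RPMI, were exposed to compound for 48 hours. Viability: CellTiter-Glo luminescence.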
IL1B secr inh: qHTS for Inhibitors of Inflammasome Signaling: IL-1-beta AlphaLISA Primary Screen. actives 4.7% (n = 360,000). activity change, % at 57.5 µM. THP-1 LPS/ATP IL-1B secretion, AlphaLISA, 16 h; hits give low values. AID 743279, 2014; in the data active = activity change below about -50%; inconclusive = mostly about -30% to -49%
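THP-1 cells pretreated 1 hr with compounds (up to 57.5 uM final), then stimulated with LPS (250 ng/mL final) plus ATP (1.25 mM final); secreted IL-1B measured by AlphaLISA after 16 hr, decreased signal indicating inhibition.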
Hits are given with their value; - = inactive; ? = inconclusive; . = no result shown. Hits are enriched below; roughly 19% of the tested compounds scored in any of these assays. Unless noted, calls come from the whole dose curve; as a rule, active = well fitted curve in the direction sought with a large enough effect; inconclusive = small, poorly fitted or top-dose-only effect, or another doubt; inactive = no such curve, though single readings can be large; an effect the other way counts as inactive or inconclusive.

SMILES	HT1080 IDH1KD tx	TDP1 cell noCPT	ELG1 repair inh	DT40 TDP1 CPT	HT1080-NT tox	IL1B secr inh
Clc1ccc(N2CCN(Cc3nnc(-c4ccc5c(c4)OCO5)o3)CC2)cc1	.	18µM	.	?	.	.
CCN(CC)c1ccc(C(=O)NN)cc1	-	-	-	-	-	-52
COc1cc(/C=C/c2ccnc3ccccc23)cc(OC)c1OC	.	11.2µM	.	11.2µM	.	.
Cc1cccc(Cn2c(SCc3ccc(C(=O)NCCc4ccccc4)cc3)nc3ccncc32)c1	.	13µM	.	?	.	.
COc1ccccc1NC(=O)CN1C(=O)c2cccc3cccc1c23	.	18.4µM	.	?	.	.
O=[N+]([O-])c1cccc(OCC(O)CN2CCN(S(=O)(=O)c3cc(Cl)ccc3Cl)CC2)c1 (stereo not drawn)	?	?	?	-	-	?
COC(=O)C1(Cc2cc(-c3cccc(Br)c3)no2)CCN(C(=O)OC(C)(C)C)CC1	-	?	-	?	-	-
CC(C)Oc1cccc(C(=O)C2CCCN(C(=O)CCn3cnnn3)C2)c1 (stereo not drawn)	-	-	-	-	-	-
C=CCC1(N(C(C)=O)c2ccccc2C)CCCCC1	-	-	-	-	-	-
Cc1ccc(C)c(CN2CCC(CNC(=O)Nc3ccc(Br)cc3F)CC2)c1	?	?	-	10.3µM	16.4µM	-82.6
COC(=O)c1c(C)oc2ccc(N(C(=O)Oc3ccccc3)S(=O)(=O)c3ccc(C(C)(C)C)cc3)cc12	.	1.5µM	.	3.7µM	.	.
CCN(CC)C(=O)C1=C(C)N(CCCN2CCCC2=O)C(=O)C(CC(=O)NCCN2CCOCC2)C1 (stereo not drawn)	-	-	.	-	-	-
COc1ccccc1CNC(=O)[C@H](Cc1c[nH]c2ccccc12)NC(=O)[C@@H]1Cc2ccccc2CN1	-	?	-	?	-	-
CCc1cccc(CC)c1NC(=O)Cn1nnc2sc(-c3ccccc3)cc2c1=O	.	-	.	-	.	.
CCCc1ccc(S(=O)(=O)N2CCC(c3nnnn3-c3ccc(OC)cc3)CC2)cc1	.	-	.	-	.	.
CCC1CCc2nc3sc(C(=O)Nc4cccc(C(F)(F)F)c4)c(N)c3cc2C1 (stereo not drawn)	.	18µM	.	?	.	.
CC(=O)c1cccc(NC(=O)CSc2nc3c(=O)n(C)c(=O)n(C)c3n2C)c1	.	-	.	-	.	.
O=C(Nc1cc([N+](=O)[O-])ccc1N1CCOCC1)c1cccs1	-	-	-	-	-	-
CCC(C)(c1nnnn1-c1c(C)cccc1C)N(N=O)c1cccc(C(F)(F)F)c1 (stereo not drawn)	-	21µM	-	26µM	-	-
CCN(CC)c1nc(N)c(C#N)c(CC#N)c1C#N	-	-	.	-	-	-
CCC(C)n1ncn(-c2ccc(N3CCN(c4ccc(O)cc4)CC3)cc2)c1=O (stereo not drawn)	?	?	-	?	?	-
O=C(NC(NC(=S)Nc1ccc(Cl)c(Cl)c1)C(Cl)(Cl)Cl)c1ccco1 (stereo not drawn)	?	18µM	-	21µM	?	-63
O=C(Cn1c(=O)oc2cc(S(=O)(=O)NCc3ccccc3)ccc21)NCc1ccccc1Cl	.	9.2µM	.	7.3µM	.	.
CN(C)CCNC(=O)CN1N=C(c2ccccc2)CCC1=O	.	-	.	-	.	.
Cn1c(=O)n(-c2cccc(Cl)c2)c(=O)c2sc3ccccc3c21	.	?	.	-	.	.
SMILES	HT1080 IDH1KD tx	TDP1 cell noCPT	ELG1 repair inh	DT40 TDP1 CPT	HT1080-NT tox	IL1B secr inh
COC(=O)C(Cc1ccccc1)NC(=O)c1cccc(S(=O)(=O)N(C)C)c1 (stereo not drawn)	-	-	?	-	-	-88.7
CN(C)CCN1CCN(C2CN(Cc3ccc(F)cc3)S(=O)(=O)C2)CC1 (stereo not drawn)	-	-	.	-	-	-
CN(C)S(=O)(=O)c1cccc(NC(=O)COC(=O)c2cn(-c3ccccc3)nc2-c2ccccc2)c1	-	21µM	?	?	-	-
Cc1cc(C)c2oc(C(=O)Nc3sc4c(c3C(=O)NCc3ccco3)CCC4)cc(=O)c2c1	.	-	.	-	.	.
Cc1ccc(C2=NN3C(C2)c2ccccc2OC32C(=O)Nc3ccccc32)cc1 (stereo not drawn)	?	?	?	?	?	-
CN(CCC#N)c1ccc(C=C(C#N)c2cccc(C(F)(F)F)c2)cc1	-	23.1µM	.	16.4µM	?	-
O=C(CN1C(=O)c2ccccc2C1=O)OCC(=O)N1CCc2ccccc2C1	-	0.0092µM	-	-	-	-
Cn1c(=O)c2c(nc(N3CCN(c4ccccc4)CC3)n2CCCc2ccccc2)n(C)c1=O	-	6.5µM	?	8.2µM	-	-
CN(C)c1ccc(N=C/C=C2/N(C)c3ccccc3C2(C)C)cc1	-	5.17µM	?	7.31µM	-	-63.9
O=C(CN1CCC(c2nc3ccccc3s2)CC1)NCc1cccs1	?	18µM	9.2µM	?	10µM	-
C(=C\c1ccccc1)/C=N/Nc1nc(N2CCOCC2)nc(N2CCOCC2)n1	-	?	-	-	-	-
CCC(=O)Nc1ccc(Nc2nc(C)c([N+](=O)[O-])c(Nc3ccc(NC(=O)CC)cc3)n2)cc1	-	6.5µM	12µM	8.2µM	-	-

Assay outcomes deposited in PubChem BioAssay by National Center for Advancing Translational Sciences (NCATS).
